Outcome and AC50 data for four compounds are collected here from PubChem BioAssay (EPA / NIEHS).

Read-out in assay [1]: Interleukin-1 alpha (IL1a), IL1A (gene 3552)
As to the kind of experiment: BSK_KF3CT_IL1a: BioMAP Diversity Plus: KF3CT Assay for Interleukin-1 alpha (IL1a) Biomarker Activity (AID 2283070). Particulars: primary human keratinocytes with fibroblasts; actives raise or lower the signal. The procedure, abridged:
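Human keratinocyte plus foreskin fibroblast primary co-culture, sampled 24 h after chemical dosing. IL-1a measured by ELISA; responses fitted bidirectionally against DMSO baseline (negative control), so gain or loss of signal both count.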

Read-out in assay [2]: TIMP metallopeptidase inhibitor 2 (TIMP2), TIMP2 (gene 7077)
The experiment in a line: BSK_KF3CT_TIMP2: BioMAP Diversity Plus: KF3CT Assay for TIMP metallopeptidase inhibitor 2 (TIMP2) Biomarker Activity (AID 2283071). Particulars: primary human keratinocytes with fibroblasts; actives raise or lower the signal. In outline: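 Cells: human keratinocytes co-cultured with foreskin fibroblasts. Treat with chemical, 24 h. Measure TIMP-2 by ELISA; fit curves bidirectionally vs DMSO baseline.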

Read-out in assay [3]: Transforming growth factor beta 1 (TGFb1), TGFB1 (gene 7040)
The experiment in a line: BSK_KF3CT_TGFb1: BioMAP Diversity Plus: KF3CT Assay for Transforming growth factor beta 1 (TGFb1) Biomarker Activity (AID 2283072). Particulars: primary human keratinocytes with fibroblasts; actives raise or lower the signal. The procedure, abridged: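 Primary human skin cells (keratinocytes, foreskin fibroblasts) were co-cultured, exposed to test chemical and sampled at 24 h. TGF-b1 levels were measured by ELISA and fitted bidirectionally relative to DMSO.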

Read-out in assay [4]: C-C motif chemokine 2 (Homo sapiens) (UniProt P13500)
As to the kind of experiment: BSK_KF3CT_MCP1: BioMAP Diversity Plus: KF3CT Assay for Monocyte Chemoattractant Protein 1 (MCP1/CCL2) Biomarker Activity (AID 2283073). Particulars: primary human keratinocytes with fibroblasts; actives raise or lower the signal. The procedure, abridged: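 KF3CT skin co-culture (keratinocytes/foreskin fibroblasts), 24 h post-dose; MCP-1 by ELISA; gain/loss of signal fit bidirectionally vs DMSO baseline.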

Read-out in assay [5]: Matrix Metallopeptidase 9 (MMP9), MMP9 (gene 4318)
The experiment in a line: BSK_KF3CT_MMP9: BioMAP Diversity Plus: KF3CT Assay for Matrix Metallopeptidase 9 (MMP9) Biomarker Activity (AID 2283074). Particulars: primary human keratinocytes with fibroblasts; actives raise or lower the signal. In outline: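 Keratinocyte plus foreskin fibroblast human primary skin co-culture was dosed with chemical and MMP-9 was quantified by ELISA 24 h later. Bidirectional curve fitting used DMSO as negative control and activity baseline.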

Read-out in a further assay: CD40, CD40 (gene 958)
As to the kind of experiment: BSK_LPS_CD40: BioMAP Diversity Plus: LPS Assay for CD40 Biomarker Activity (AID 2283076). Particulars: primary human HUVEC with PBMC; actives raise or lower the signal. The procedure, abridged: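 ELISA readout of CD40 in HUVEC/PBMC co-culture (BSK_LPS system), 24 h post-dosing; bidirectional curve fit, DMSO baseline; parallel SRB total-protein staining for cytotoxicity.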

Read-out in assay [6]: E-selectin (Homo sapiens) (UniProt P16581)
The experiment in a line: BSK_LPS_Eselectin: BioMAP Diversity Plus: LPS Assay for Eselectin Biomarker Activity (AID 2283077). Particulars: primary human HUVEC with PBMC; actives raise or lower the signal. In outline: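 ELISA readout of E-selectin, 24 h post-dose, HUVEC + PBMC co-culture (LPS system). Gain or loss of signal vs DMSO baseline, bidirectional fit.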

The nature of assay [7]: BSK_LPS_SRB: Viability Assessment in the BioMAP Diversity Plus: LPS Assay (AID 2283079).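 Further: total protein by sulforhodamine B absorbance as a cytotoxicity measure; measured one day after compound addition.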 Particulars: primary human HUVEC with PBMC. In outline:
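HUVEC + PBMC co-culture, LPS-stimulated; compound 24 h. 10% TCA fix, 0.1% SRB stain, A560. Bidirectional fit vs DMSO.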

Read-out in assay [8]: Interleukin-1 alpha (IL1a), IL1A (gene 3552)
The experiment in a line: BSK_LPS_IL1a: BioMAP Diversity Plus: LPS Assay for Interleukin-1 alpha (IL1a) Biomarker Activity (AID 2283080). Particulars: primary human HUVEC with PBMC; actives raise or lower the signal. The procedure, abridged:
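HUVEC/PBMC co-culture, LPS system; 24 h after dosing; IL-1a by ELISA; gain or loss of signal fitted bidirectionally vs DMSO baseline.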

Read-out in assay [9]: Monocyte Chemoattractant Protein-1 (MCP1), CCL2 (gene 6347)
The experiment in a line: BSK_LPS_MCP1: BioMAP Diversity Plus: LPS Assay for Monocyte Chemoattractant Protein-1 (MCP1) Biomarker Activity (AID 2283081). Particulars: primary human HUVEC with PBMC; actives raise or lower the signal. The procedure, abridged: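 ELISA read-out of MCP-1 after 24 h chemical dosing of a human umbilical vein endothelial cell/peripheral blood mononuclear cell co-culture stimulated with LPS. Gain or loss of signal fitted relative to DMSO controls.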

A short description of assay [10]: BSK_LPS_PGE2: BioMAP Diversity Plus: LPS Assay for Prostaglandin E2 (PGE2) Biomarker Activity (AID 2283082).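 On AC50: secreted prostaglandin E2 measured by ELISA in LPS-stimulated co-culture.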 Particulars: primary human HUVEC with PBMC; actives raise or lower the signal. The procedure, abridged:
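LPS-activated HUVEC/PBMC co-culture; cmpd dosed, 24 h; PGE2 by ELISA; bidirectional fit vs DMSO; SRB (0.1%, TCA-fixed, 560 nm) in parallel plates for overt cytotox.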

Read-out in assay [11]: Macrophage colony-stimulating factor (MCSF), CSF1 (gene 1435)
As to the kind of experiment: BSK_LPS_MCSF: BioMAP Diversity Plus: LPS Assay for Macrophage colony-stimulating factor (MCSF) Biomarker Activity (AID 2283083). Particulars: primary human HUVEC with PBMC; actives raise or lower the signal. The procedure, abridged:
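HUVEC + PBMC co-culture (human primary), 24 h post-dose; M-CSF by ELISA; gain/loss of signal fitted bidirectionally vs DMSO baseline.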

Read-out in assay [12]: Tumor necrosis factor (Homo sapiens) (UniProt P01375)
As to the kind of experiment: BSK_LPS_TNFa: BioMAP Diversity Plus: LPS Assay for Tumour Necrosis Factor alpha (TNFa) Biomarker Activity (AID 2283085). Particulars: primary human HUVEC with PBMC; actives raise or lower the signal. In outline:
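Read-out is ELISA of TNFa in primary human endothelial cell–PBMC co-cultures at 24 h after compound. Activity in either direction was fitted against DMSO.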

Read-out in assay [13]: Vascular cell adhesion molecule 1 (VCAM1), VCAM1 (gene 7412)
The experiment in a line: BSK_LPS_VCAM1: BioMAP Diversity Plus: LPS Assay for Vascular cell adhesion molecule 1 (VCAM1) Biomarker Activity (AID 2283086). Particulars: primary human HUVEC with PBMC; actives raise or lower the signal. The procedure, abridged: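 HUVEC + PBMC co-culture, LPS system; compound 24 h; VCAM-1 by ELISA; bidirectional fit vs DMSO control; parallel SRB (0.1%, TCA-fixed, 560 nm) for cytotoxicity.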

Read-out in a further assay: CD38, CD38 (gene 952)
The experiment in a line: BSK_SAg_CD38: BioMAP Diversity Plus: SAg Assay for CD38 Biomarker Activity (AID 2283087). Particulars: primary human HUVEC with PBMC; actives raise or lower the signal. The procedure, abridged: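 Human HUVEC plus PBMC co-culture stimulated with superantigen; CD38 measured by ELISA 24 h after chemical dosing. Fluorescence read-out, bidirectional fit against DMSO; cytotoxicity tracked in parallel by SRB and Alamar Blue.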

Read-out in the next assay: CD69, CD69 (gene 969)
As to the kind of experiment: BSK_SAg_CD69: BioMAP Diversity Plus: SAg Assay for CD69 Biomarker Activity (AID 2283089). Particulars: primary human HUVEC with PBMC; actives raise or lower the signal. In outline:
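ELISA, fluorescence read-out: CD69 on human umbilical vein endothelial cell + PBMC co-culture, 24 h post-dosing. Gain or loss of signal fitted bidirectionally against DMSO baseline.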

Read-out in assay [14]: Interleukin-8 (IL8), CXCL8 (gene 3576)
As to the kind of experiment: BSK_LPS_IL8: BioMAP Diversity Plus: LPS Assay for Interleukin-8 (IL8) Biomarker Activity (AID 2283078). Particulars: primary human HUVEC with PBMC; actives raise or lower the signal. The procedure, abridged: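 HUVEC + PBMC co-culture, LPS-activated; test chemicals dosed, IL-8 read by ELISA at 24 h. Bidirectional curve fit vs DMSO baseline (gain or loss of signal).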

Read-out in assay [15]: Tissue Factor, F3 (gene 2152)
As to the kind of experiment: BSK_LPS_TissueFactor: BioMAP Diversity Plus: LPS Assay for Tissue Factor Biomarker Activity (AID 2283084). Particulars: primary human HUVEC with PBMC; actives raise or lower the signal. In outline: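 HUVEC/PBMC co-culture, LPS-activated; CD142 ELISA read 24 h post-dose; bidirectional curve fit vs DMSO negative control.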

The source holds several records for some structures; these can differ, active in one and inactive in another. Active and inactive are the calls of the source. How the source made its calls: active means hit-call score of the fitted dose curve at least 0.9, where 1 is the maximum; inactive means score below 0.9.

Chain of E-selectin (Homo sapiens) (P16581 whole entry, looked up): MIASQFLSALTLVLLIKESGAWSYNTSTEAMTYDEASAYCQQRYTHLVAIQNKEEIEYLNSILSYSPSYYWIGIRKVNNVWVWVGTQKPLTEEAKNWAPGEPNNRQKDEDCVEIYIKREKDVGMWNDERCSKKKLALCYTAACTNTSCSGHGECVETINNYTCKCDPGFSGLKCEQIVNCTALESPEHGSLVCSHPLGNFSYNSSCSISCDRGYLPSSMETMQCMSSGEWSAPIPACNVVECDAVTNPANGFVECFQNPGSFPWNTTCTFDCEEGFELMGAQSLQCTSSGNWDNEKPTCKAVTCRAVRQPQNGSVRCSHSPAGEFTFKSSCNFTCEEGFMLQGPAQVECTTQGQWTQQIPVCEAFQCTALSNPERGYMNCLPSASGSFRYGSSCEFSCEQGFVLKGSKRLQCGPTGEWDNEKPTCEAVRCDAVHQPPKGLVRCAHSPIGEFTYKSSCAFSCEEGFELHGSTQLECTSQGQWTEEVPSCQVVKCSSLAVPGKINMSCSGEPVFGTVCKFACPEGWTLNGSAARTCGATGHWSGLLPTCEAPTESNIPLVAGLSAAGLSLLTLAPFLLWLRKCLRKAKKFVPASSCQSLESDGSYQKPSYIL
Chain of Tumor necrosis factor (Homo sapiens) (P01375 whole entry, looked up): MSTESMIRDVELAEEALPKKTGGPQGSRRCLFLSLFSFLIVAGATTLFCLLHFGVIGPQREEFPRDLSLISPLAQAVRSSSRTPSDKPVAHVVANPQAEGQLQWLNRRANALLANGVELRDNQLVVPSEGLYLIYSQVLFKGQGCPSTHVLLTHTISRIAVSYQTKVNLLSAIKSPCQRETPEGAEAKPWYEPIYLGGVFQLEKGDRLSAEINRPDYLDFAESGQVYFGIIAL

As usually defined, the AC50 is the concentration at which the activity in the assay is half-maximal. Regarding `CC(C)[N+](C)(CCOC(=O)C1c2ccccc2Oc2ccccc21)C(C)C`, the outcome was “inactive” in assay [1]; “inactive” in assay [2]; “inactive” in [3]; “inactive” in [4]; “inactive” in [5]; “inactive” with CD40, CD40 (gene 958). For the same compound, the outcome in assay [6], in assay [8], in assay [9], in assay [10], in [11] and in assay [12] was inactive. The outcome in [13] was “inactive”; with CD38, CD38 (gene 952), “inactive”; in the assay with CD69, CD69 (gene 969), “inactive”. Further, the AC50 in assay [7] is 3.97 µM (active).
Turning to `CC(CCC(=O)O)(c1ccc(O)cc1)c1ccc(O)cc1`, the outcome in assay [1] was “inactive”; in assay [2], “inactive”; in assay [4] it was “inactive”; in assay [5], “inactive”; with CD40, CD40 (gene 958) it was “inactive”; in assay [6], “inactive”. The result in [14], in assay [7], in [8], in assay [9], in [10] and in assay [11] was inactive. Further, the outcome was “inactive” in assay [12]; “inactive” in assay [13]; “inactive” with CD38, CD38 (gene 952); “inactive” with CD69, CD69 (gene 969).
As to `CCCCCCCCCCCC(=O)N(C)CC(=O)O`, the outcome in [1] is “inactive”; in assay [2], “inactive”; in assay [4], “inactive”; in assay [5], “inactive”; with CD40, CD40 (gene 958), “inactive”; in assay [6], “inactive”. In addition, the result in [7], in assay [8], in assay [9], in [10], in [11] and in [12] was inactive. Also, the outcome in [13] was “inactive”; in the assay with CD38, CD38 (gene 952) it was “inactive”; in the assay with CD69, CD69 (gene 969), “inactive”. Also, the AC50 in [10] was 5.24 µM (active); in [11] it was 5.86 µM (active).
`CC=C(C)C(C)=O`: the outcome in [1] was “inactive”; in [2] it was “inactive”; in [3], “inactive”; in [4], “inactive”; in assay [5], “inactive”; in the assay with CD40, CD40 (gene 958) it was “inactive”. Besides, the result in [6], in assay [7], in assay [8], in assay [9], in assay [10] and in assay [11] was inactive. In addition, the outcome in [15] was “inactive”; in assay [12], “inactive”; in assay [13], “inactive”; with CD38, CD38 (gene 952) it was “inactive”; in the assay with CD69, CD69 (gene 969), “inactive”.
